In PubChem BioAssay AID492952 (Southern Research Specialized Biocontainment Screening …, 2010):
Screen size: about 2,300 compounds; about 1,500 (65%) were called active. How the calls were made is not given here. So high a share suggests a set chosen from earlier hits. The list shows a part of the results. Where a call stands in place of a potency, no number is given. Potency and affinity values are given separately.

Assay: replicating M. tuberculosis growth inhibition, dose response, non-replicating M. tuberculosis project, H37Rv (AID 492952);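 further: Mycobacterium tuberculosis grown in culture; growth inhibition read after a week of incubation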
Settings: series mostly up to 50 µM
For CCc1ccc(OCC(=O)c2c(O)c3ccccc3oc2=O)cc1, the outcome was “inactive”.
For O=C(CCC1CCCCC1)NCc1cccs1, the outcome was “inactive”.
With C=CCN=C1SC(CC)C(=O)N1S(=O)(=O)c1ccc(C)cc1 (stereo unspecified) the outcome was “inactive”.
For COc1ccc(CN=C2NN=C(c3ccc(Cl)cc3)CS2)cc1, the outcome was “inactive”.
With c1ccc(Cn2c(SCCN3CCOCC3)nnc2-c2cccnc2)cc1 the outcome was “inactive”.
With O=C(O)c1ccc(CN2C(=O)CSC2=S)cc1 the outcome was “inactive”.
With CN(C)CCN1C(=O)c2oc3ccccc3c(=O)c2C1c1cccc(Br)c1 (stereo unspecified) the outcome was “inactive”.
With CC12CC3CC(C)(C1)CC(C(=O)N1CCCC1)(C3)C2 the outcome was “inactive”.
With Cc1ccc(NC(=O)COc2ccccc2)cc1Cl the outcome was “inactive”.
With Cc1ccc(NC(=O)CNc2ccc(OC(C)C)cc2)cc1 the outcome was “inactive”.
With CNCc1ccccc1Sc1cc(O)ccc1O the outcome was “inactive”.
For CC1(C)CC(=O)C2=C(C1)OC(N)=C(C#N)C2C#Cc1ccccc1 (stereo unspecified), the outcome was “inactive”.
With CCOC(=O)Cc1ccc(NCc2ccc(Cl)cc2)cc1 the outcome was “inactive”.
For Cc1ccccc1OCCC(=O)OCC(=O)NNC(=O)c1cccs1, the outcome was “inactive”.
In the case of CC1=NN(C(=O)COc2ccccc2C)C(O)(c2ccc(Cl)cc2)C1 (stereo unspecified), the outcome was “inactive”.
With Cc1ccc2c(c1)C(=O)C(=O)N2CCCOc1ccccc1 the outcome was “inactive”.
For CC1=CC(C)(C)Nc2ccc(OC(=O)CN3C(=O)c4ccccc4C3=O)cc21, the outcome was “inactive”.
With N=c1oc2ccccc2cc1C(=O)Nc1ccccc1 the outcome was “inactive”.
In the case of c1ccc(OCc2nnc3sc(-c4cccs4)nn23)cc1, the outcome was “inactive”.
With O=c1[nH][nH]c(-c2ccccc2O)c1C(C[N+](=O)[O-])c1cccc(Cl)c1 (stereo unspecified) the outcome was “inactive”.
For Clc1ccc(OC2CCN(Cc3nc(CC4CC4)no3)CC2)cc1, the outcome was “inactive”.
In the case of CCOc1ccc(OCC(=O)OCc2cc(=O)n3cc(Br)ccc3n2)cc1, the outcome was “inactive”.
In the case of CCOC(=O)Cn1nc(/C=C/c2ccccc2)ccc1=O, the outcome was “inactive”.
In the case of O=C(CNC(=O)c1ccccc1)OC1CCCCC1, the outcome was “inactive”.
In the case of COc1ccc(-c2nnn(Cc3ccccc3)n2)cc1, the outcome was “inactive”.
With O=C1CC(Sc2ncccn2)C(=O)N1c1ccccc1C(F)(F)F (stereo unspecified) the outcome was “inactive”.
